Sampled rows, rich in hits. Any-hit rate of the full collection: about 2.4%.
M1 ag: human M1 muscarinic receptor agonism; P11229; CHO-K1 hM1, Fluo-8 calcium fluorescence, agonist mode; 0% DMSO, 100% acetylcholine EC100; activation, % at 3 µM; hit rate 0.33% among 360,000;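 active = activation above the run's mean compound activation plus 3 SD, cut at about 16% in these data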;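 note: peak over basal fluorescence ratio within a 140 s kinetic read after compound addition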
Target sequence (P11229 whole entry, looked up): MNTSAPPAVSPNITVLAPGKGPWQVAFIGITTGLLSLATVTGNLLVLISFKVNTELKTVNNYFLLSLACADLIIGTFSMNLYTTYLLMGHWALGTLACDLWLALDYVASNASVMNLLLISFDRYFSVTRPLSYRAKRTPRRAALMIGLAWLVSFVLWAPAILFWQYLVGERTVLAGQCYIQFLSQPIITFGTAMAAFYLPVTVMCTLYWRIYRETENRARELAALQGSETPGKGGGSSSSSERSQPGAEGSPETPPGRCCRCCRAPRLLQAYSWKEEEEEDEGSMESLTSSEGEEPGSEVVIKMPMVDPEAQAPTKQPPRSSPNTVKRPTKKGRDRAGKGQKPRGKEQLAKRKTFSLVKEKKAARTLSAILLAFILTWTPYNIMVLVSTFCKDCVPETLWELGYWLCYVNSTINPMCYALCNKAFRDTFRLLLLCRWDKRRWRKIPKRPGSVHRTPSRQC
CHO-K1 Ca antag: M1 antagonist counterscreen hit in parental CHO-K1 cells | ATP-induced calcium, Fluo-8 fluorescence | inhibition, % at 3 µM | hit rate 0.6% among 360,000 | AID 602250;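 active = inhibition above a per-plate cutoff, the plate's mean sample inhibition plus 3 SD, cut at about 24% in these data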
CHO-K1 Ca PAM: counter-screen for M1 PAMs: effect in parental CHO-K1 cells; ATP EC20, Fluo-8 calcium fluorescence; 0% at ATP EC20, 100% at ATP max; activation, % at 3 µM; hit rate 0.02% among 360,000; AID 602247;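 active = activation above the run cutoff, the mean activation of all test compounds plus 3 SD, cut at about 40% in these data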;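 note: peak over basal fluorescence ratio in a 140 s read after ATP addition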
M1 antag: antagonists of human M1 muscarinic receptor | P11229 | CHO-K1 hM1, Fluo-8 calcium fluorescence, ACh EC80 antagonist | hit rate 1.3% among 360,000 | inhibition, % at 3 µM | AID 588852;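 active = percent inhibition above its own plate's cutoff, namely the mean of that plate's compound wells plus 3 SD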;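 note: peak over basal fluorescence ratio during 140 s after agonist addition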
CHO-K1 Ca ag: counter-screen for M1 agonists: effect in parental CHO-K1 cells | Fluo-8 calcium fluorescence; scaled to maximal ATP response, vehicle zero | activation, % at 3 µM | hit rate 0.48% among 360,000; in the data active = activation above about 15%;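 note: untransfected CHO-K1 host cells lacking M1 receptor as counterscreen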
CHRM1 PAM: human CHRM1 positive allosteric modulation; activation, % at 3 µM; CHO-K1 hM1, Fluo-8 calcium fluorescence, ACh EC20; 0% = ACh EC20, 100% = maximal ACh; hit rate 0.088% among 360,000; P11229; in the data active = activation above about 19%, passing the limit was not always enough
Of the large screens only hits and unclear results are named; the others gave an inactive call.

C[C@H](CO)N1C[C@H](C)[C@@H](CN(C)CC2CC2)Oc2c(NC(=O)C3CC3)cccc2C1=O	none
Cc1ccc(-c2nnc(NC(=O)c3ccco3)s2)cc1	none
COc1cccc(OCC(=O)NC2CCS(=O)(=O)C2)c1 (stereo not drawn)	none
Cc1cc(C)cc(C(=O)OCC(=O)Nc2cccc(S(=O)(=O)NC3=NCCCCC3)c2)c1	CHO-K1 Ca antag 24.5
CCN(CC)C(=S)SCC(=O)c1ccc(F)cc1	M1 antag 24
COc1ccccc1CNC(=O)CCS(=O)(=O)c1ccc2c(c1)CC(C)N2C(=O)C1CC1 (stereo not drawn)	none
CCn1c(C)c(C(C)=O)c(N2CCCCC2)nc1=S	none
COc1ccc2c(c1)sc(N)[n+]2Cc1cc(C)cc2cccnc12	M1 antag 65
Cc1ccc(C(=O)N2CCC(C(=O)c3ccc(F)cc3)CC2)cc1	none
Cc1ccccc1NC(=O)COc1coc(CN2CCCc3ccccc32)cc1=O	CHRM1 PAM 26
O=c1[nH]c2ccccc2n1CCCN1CCCCC1	M1 ag 21
Cc1ccc(C2=CC(=O)CC(C)(C)C2)cc1	none
CC1CCCC(C)N1C(=O)c1cc(F)c(F)cc1Cl (stereo not drawn)	none
Cc1ccc(SCC(=O)N2N=CCC2c2ccccc2)cc1 (stereo not drawn)	none
COc1ccc(CNC(=O)c2ccc(Cn3cc(Cl)cn3)o2)cc1	none
CC(OC(=O)CCN1C(=O)c2cccc([N+](=O)[O-])c2C1=O)C(=O)Nc1cc(Cl)cc(Cl)c1 (stereo not drawn)	none
CN(C)S(=O)(=O)c1ccc2oc(SCC(=O)c3c(N)n(C4CC4)c(=O)[nH]c3=O)nc2c1	CHO-K1 Ca ag 20
N#Cc1c(C(F)(F)F)cc(-c2ccco2)nc1SCc1ccncc1	none
O=C(NC(c1ccc(F)cc1)c1ccc2ccccc2n1)C1CCN(Cc2ccc3ccccc3n2)CC1 (stereo not drawn)	none
Cc1nnc(SCc2cc(=O)[nH]c(N3CCCCC3)n2)s1	none
C/C(=N\OCC(=O)Nc1nc2ccccc2s1)c1ccccc1	none
CCC(C)C(CO)NCCCn1cnc2c(OC)ncnc21 (stereo not drawn)	M1 antag 21
C=CCN1C(=NC(=O)CCC(=O)O)SC2CS(=O)(=O)CC21 (stereo not drawn)	none
Cc1cccc(CN(C)C)c1CC(O)(c1ccccc1)c1ccccc1	none
C[C@@H]1CN([C@H](C)CO)C(=O)CCCn2nncc2CO[C@@H]1CN(C)S(=O)(=O)c1ccccc1C#N	CHRM1 PAM 27
CCN(CC)CCOc1ccccc1C(C)=O	M1 antag 40
CC(=O)c1ccc([N+](=O)[O-])c(CS(=O)(=O)c2ccccc2)c1	none
CCCCN(C)CCCNC(=O)c1cn(CC)c2ccc(S(=O)(=O)N3CCc4ccccc4C3)cc2c1=O	M1 antag 42.6
O=C(CCl)N(c1ccccc1)C1CCS(=O)(=O)C1 (stereo not drawn)	CHO-K1 Ca ag 23
C=CCn1c(CCC(=O)Nc2ccc(C)c(Cl)c2)nnc1SCC(=O)Nc1ccccc1C	CHO-K1 Ca ag 16
Clc1cccc(Cl)c1Cn1ccc(C2CC2)n1	CHO-K1 Ca ag 16.4
OC[C@@H]1CN(Cc2ccccc2)C[C@H](n2cnc3c(NC4CC4)ncnc32)O1	none
CC1CCCN(c2ccc(C(=O)OCn3nnc4ccccc4c3=O)cc2[N+](=O)[O-])C1 (stereo not drawn)	none
O=C(O)CCCCn1c(SCc2cc(=O)n3cc(Cl)ccc3n2)nc2ccsc2c1=O	none
O=C(/C=C/Nc1ccccc1)c1ccc(Oc2ncccn2)cc1	CHO-K1 Ca antag 26
O=[N+]([O-])c1cc([N+](=O)[O-])c(Oc2c(Cl)cccc2Cl)cc1NN1CCCCC1	none
CCSc1nc2c(c(=O)n(C)c(=O)n2C)n1Cc1ccc(Cl)cc1	none
CCOC(=O)C(=O)Nc1ccc(OCc2ccccc2)cc1	none
Cc1ccc(NC(=O)C2(C)CCN2C(=O)Cc2ccc(C(C)(C)C)cc2)cc1C (stereo not drawn)	none
COc1ccc(C(=O)Nc2nc(CC(=O)NCCc3ccccc3OC)cs2)cc1	none
CC(C)n1c(CCC(=O)O)ccc1-c1ccccc1	M1 antag 21.8
O=c1ccc2c(-c3ccccc3)c3ccc(O)cc3oc-2c1	M1 ag active, CHO-K1 Ca antag 93, M1 antag 104, CHO-K1 Ca ag 533
O=C1CCCN1c1ccc([N+](=O)[O-])cc1	CHO-K1 Ca antag 29
COc1cccc(/C=N/Nc2snc(SC)c2C#N)c1O	CHO-K1 Ca ag 17
Cc1ccccc1OC(C)C(=O)Nc1ccc(S(=O)(=O)N2CCCC2)cc1 (stereo not drawn)	M1 antag 89
CCOCCN1CCN(C2c3ccccc3CSc3ccccc32)CC1 (stereo not drawn)	M1 antag 100
O=C(Nc1ccccn1)c1ccc(CN(c2ccccc2)S(=O)(=O)c2ccccc2)cc1	none
CCOC(=O)c1cnn(-c2ccccc2)c1-n1cccc1C(=O)C(=O)Nc1ccc(OC)cc1	CHRM1 PAM 19
O=C(Nc1cccc(S(=O)(=O)N2CCOCC2)c1)c1cc(S(=O)(=O)N2CCOCC2)c(Cl)cc1Cl	M1 antag 36
Cc1ccc(-n2c(SCC(N)=O)nnc2-c2ccc(S(=O)(=O)N3CCCCC3)cc2)c(C)c1	M1 antag 91
COc1cccc(C(=O)C2CCCN(Cc3cn[nH]c3C3CCCCC3)C2)c1 (stereo not drawn)	none
CN(C)CC#CCC(O)(c1ccccc1)c1ccccc1	M1 antag 87
Nn1c(SCC(=O)N2CCCC2)nnc1-c1cccs1	CHO-K1 Ca antag 26.9
C=CCNc1nc(Nc2ccc([N+](=O)[O-])cc2)nc(OC)n1	CHO-K1 Ca antag 29.3
COc1ccc(/C=C(\NC(=O)c2ccccc2)C(=O)N2CCCCC2)cc1OC	none
CCCn1c(=O)[nH]c2ccccc21	none
CN(C)c1ccc(CNC(=O)c2ccc(CNc3c(N4CCCCC4)c(=O)c3=O)cc2)cc1	CHRM1 PAM 26.6
CCn1c2ccc(C)cc2c2n[nH]c(=S)nc21	none
O=c1c2sccc2nc(SCc2cc(=O)n3cc(Cl)ccc3n2)n1-c1ccc(F)cc1	CHO-K1 Ca ag 15
Cc1onc(-c2c(Cl)cccc2Cl)c1C(=O)NCCCN1CCOCC1	none

Screening results as filed in PubChem.
